Experimental data taken from PubChem BioAssay (Tox21).
Inconclusive results are not listed. Activity calls are given as the source filed them. Calls come from the whole dose curve.

Assay: qHTS assay to identify small molecule antagonists of the estrogen receptor alpha (ER-alpha) signaling pathway using the BG1 cell line (AID 743080);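 note: BG1 cells stimulated with 17beta-estradiol alongside compound; nearly all actives have a fitted effect of over 25% in size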
Conditions: BG1Luc4E2 ERE-luciferase antagonist mode, luminescence; series mostly up to 70.3 µM; activity change, negative = inhibition: at the top concentration
Description: National Center for Advancing Translational Sciences [NCATS]
NIH Chemical Genomics Center [NCGC]
U.S. Environmental Protection Agency [EPA]
National Institutes of Environmental Health Sciences [NIEHS]
National Toxicology Program [NTP]
U.S. Food and Drug Administration [FDA]
Estrogen receptor (ER), a nuclear hormone receptor, plays an important role in development, metabolic homeostasis and reproduction. Endocrine disrupting chemicals (EDCs) and their interactions with steroid hormone receptors like ER causes disruption of normal endocrine function. Therefore, it is important to understand the effect of environmental chemicals on the ER signaling pathway. To identify ER antagonists, BG1-Luc-4E2 cell line (provided by Dr. Michael Denison from University of California) has been used to screen the Tox21 10K compound library. BG1Luc4E2 cell line endogenously expresses full-length ER-alpha and is stably transfected with a plasmid containing four estrogen responsive elements (ERE) upstream of a luciferase reporter gene.
Tox21 Assay Protocol Summary:
BG1-Luc-4E2 cells were cultured in phenol red free assay medium containing 10% charcoal stripped FBS for 5 days before the assay was performed. The cells were dispensed at 4,000 cells/4 uL of assay medium per well into white wall/solid-bottom 1536-well plates using a Multidrop Combi (ThermoFisher Scientific, Waltham, MA) dispenser. The assay plates were incubated at a 37C and 5% CO2 for 24 h, and then 23 nL of compounds dissolved in DMSO, positive controls or DMSO only was transferred to the assay plate using a Pintool station (Kalypsys, San Diego, CA), followed by addition of 1 uL of 17beta-estradiol in assay medium using a Flying Reagent Dispenser (Aurora Discovery, San Diego, CA). After the plates were incubated at 37 C and 5% CO2 for 21.5 h, 1 uL of CellTiter-Fluor reagent (Promega, Madison, WI) of measuring cytotoxicity was added using Flying Reagent Dispenser (FRD) to each well. The assay plates were incubated at 37 C and 5% CO2 for additional 30 min and the fluorescence intensity was quantified by a ViewLux plate reader (PerkinElmer, Shelton, CT). For measuring luciferase reporter gene activity, 4 uL of ONE-Glo reagent (Promega) was added to each plate using an FRD and luminescence was quantified by a ViewLux plate reader after 30 min incubation at room temperature.
% is set by controls: 0 for no effect and ±100 for the full control effect.

Structure (SMILES) | activity change, negative = inhibition | outcome
OCCCC1CCCCC1 | -10.2% (inactive) | –
C1CN(CCOCCN2CCOCC2)CCO1 | 5.28% (inactive) | –
NS(=O)(=O)c1cc2c(cc1Cl)NC(C1CC3C=CC1C3)NS2(=O)=O (stereo not given) | 10.4% (inactive) | –
Cc1ccc(Cl)cc1Cl | 0.062% (inactive) | –
CCCCCCCCCCCCCC=O | 0.386% [at 8.47 µM] (inactive) | –
N=c1nc(N2CCCCC2)cc(N)n1O | 0.373% (inactive) | –
c1ccc([C@H]2CN3CCSC3=N2)cc1 | 10.6% (inactive) | –
CC1(C)C(O)C(C)(C)C1O (stereo not given) | 0.259% (inactive) | –
Nc1c2c(nc3ccccc13)CCCC2O (stereo not given) | 13.9% (inactive) | –
NCCCNCCSP(=O)(O)O | 1.45% (inactive) | –
Cc1c(NC(C)C)c(=O)n(-c2ccccc2)n1C | 1.7% (inactive) | –
COC(=O)c1c(Cl)c(Cl)c(C(=O)OC)c(Cl)c1Cl | – | inactive
O=C(O)CCCl | -6.17% [at 95 µM] (inactive) | –
CCCc1cc(C(N)=S)ccn1 | -1.28% (inactive) | –
COc1cc(C(=O)N2CCCCCCC2)cc(OC)c1OC | -6.51% (inactive) | –
CC(=O)c1ccccc1O | -2.37% (inactive) | –
CC(=O)Nc1c(I)cc(I)c(C(=O)O)c1I | 11.4% (inactive) | –
CS(=O)(=O)O | 1.83% [at 95 µM] (inactive) | –
C=CCS(=O)(=O)O | -8.35% (inactive) | –
CC1=CC(C)C(C=O)CC1 (stereo not given) | -1.59% (inactive) | –

Structure (SMILES) | activity change, negative = inhibition | outcome
OCCOc1ccc(OCCO)cc1 | 3% [at 95 µM] (inactive) | –
CC(C)(C)NCCNC(C)(C)C | -3.27% (inactive) | –
NS(=O)(=O)c1cc(C(=O)O)cc(N2CCCC2)c1Oc1ccccc1 | -3.61% [at 32.5 µM] (inactive) | –
CCOC(=O)[C@H](CCc1ccccc1)N[C@@H](C)C(=O)N1[C@H](C(=O)O)C[C@@H]2CCC[C@@H]21 | 2.41% (inactive) | –
C=COCC1CCC(CO)CC1 (stereo not given) | 1.69% (inactive) | –
O=C1CC2CC1C1CCCC21 (stereo not given) | 6.37% (inactive) | –
CC(C)(c1ccc(O)cc1)c1ccc(O)cc1 | – | inactive
C=C[Si](OC(=C)C)(OC(=C)C)OC(=C)C | -1.55% (inactive) | –
O=C1OC(=O)C2CCCCC12 (stereo not given) | -12% (inactive) | –
O=C1CCCN1C1CCCCC1 | -1.79% (inactive) | –
CN1C(=O)N(C)C(O)C1O (stereo not given) | 1.98% (inactive) | –
CN(C)CCCNCCCN(C)C | 4.33% (inactive) | –
CC(C(=O)O)c1ccc(CC2CCCC2=O)cc1 (stereo not given) | -0.447% (inactive) | –
N[C@@H](C(=O)N[C@@H]1C(=O)N2C(C(=O)O)=C(Cl)CS[C@H]12)c1ccccc1 | 16.7% (inactive) | –
Cc1cc(O)cc2c1O[C@](C)(CCC[C@H](C)CCC[C@H](C)CCCC(C)C)CC2 | – | inactive
CCC(=O)OC(C)c1ccccc1 (stereo not given) | -4.79% (inactive) | –
CC(C)(O)C(=O)c1ccccc1 | 2.06% (inactive) | –
N[C@H]1CN(c2c(F)cc3c(=O)c(C(=O)O)cn(C4C[C@H]4F)c3c2Cl)CC12CC2 (stereo not given in full) | -4.81% (inactive) | –
CC1(C)CO[C@@H](CC(=O)O)CN1 | -2.57% (inactive) | –
CCC(C)C1CCCCC1=O (stereo not given) | -0.377% (inactive) | –
